# Assay outcomes from PubChem BioAssay.
# mcGAS RapidFire – mouse cGAS inhibition by mass spec | inhibition, % at 12.5 µM | 0.18% of 130,000 active | AID 1259397 | recombinant mouse cGAS, cGAMP by RapidFire MS;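 active means inhibition of cGAS enzyme activity at or above 60%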;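 further: enzyme stimulated by 45 bp dsDNA with ATP and GTP substrates; cGAMP share of summed cGAMP plus half ATP and half GTP signals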
# Target sequence (Q8C6L5 whole entry, looked up): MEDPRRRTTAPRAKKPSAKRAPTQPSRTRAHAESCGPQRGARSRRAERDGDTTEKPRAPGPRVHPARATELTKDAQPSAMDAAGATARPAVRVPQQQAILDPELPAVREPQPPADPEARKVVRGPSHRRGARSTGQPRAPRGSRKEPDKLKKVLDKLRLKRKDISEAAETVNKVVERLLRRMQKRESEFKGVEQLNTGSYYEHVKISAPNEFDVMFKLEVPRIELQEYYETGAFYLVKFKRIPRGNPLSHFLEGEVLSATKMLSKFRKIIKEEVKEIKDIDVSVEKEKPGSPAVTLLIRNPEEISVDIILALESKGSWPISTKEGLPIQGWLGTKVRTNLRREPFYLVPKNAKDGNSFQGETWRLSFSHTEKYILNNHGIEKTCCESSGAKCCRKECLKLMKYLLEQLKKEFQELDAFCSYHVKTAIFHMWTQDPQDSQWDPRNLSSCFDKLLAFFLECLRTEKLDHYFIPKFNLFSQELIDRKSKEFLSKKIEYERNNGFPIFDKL
# The depositor's hits bear a star; ! = repeats disagree. The entries come from a sample that favours hits as a whole.
SMILES,mcGAS RapidFire
CCCCCC(C)n1[nH]c(=O)c2c(C)cc(C)nc21 (configuration not stated),13
O=S1(=O)c2cccc3cccc(c23)N1Cc1cccc2ccccc12,-11
CC(C)(C)c1ccc(/C=N\Nc2nncn2N)cc1,-2
Cc1cc(C)n(CC(C)NC(=O)c2cn(CCC3CCCCC3)nn2)n1 (configuration not stated),-7
COc1coc(C(=O)Nc2nc(C)cs2)cc1=O,-8
COC(=O)c1cc2c(=O)n(-c3ccc(C(C)C)cc3)ccc2nc1C,-7
N#Cc1ccc([N+](=O)[O-])c(O)c1,-8
CC(C)n1nccc1NC(=O)COc1ccccc1C#N,3
O=C(Nc1nnc(C2CC2)s1)c1cccs1,-18
N#Cc1cccc(NC(=O)N2CCN(c3ccc(C#N)cc3F)CC2)c1,-1
CCOc1ccc(-c2n[nH]c(=S)n2CC(=O)NC(C)c2ccco2)cc1 (configuration not stated),-3
COc1ccccc1CN(C)C(=O)c1coc(CN2CCN(c3ncccn3)CC2)n1,-6
CCC(=O)C1=C(c2ccc(OC)cc2)N(C(=O)CC)n2c(nnc2-c2ccccc2)S1,-9
O=C1COCc2cc(-c3cc(F)cc(F)c3)ccc2N1CC1CC1,-6
S=c1nccc(-c2ccccc2)[nH]1,74*
Cc1cc(C)n(CCCNc2nc(CN3CCOCC3)nc3sc4c(c23)CCC4)n1,-7
CC(C)c1cc(-c2nnc3sc(-c4cccnc4)nn23)n[nH]1,-5
CC1=C(c2ccccc2)CS1(=O)=O,-3
CCOC(=O)c1nn(-c2ccccc2)c(=O)cc1OS(=O)(=O)c1cccs1,1
O=S(=O)(NCc1ccc2c(c1)OCO2)c1ccc2c(c1)CCCC2,-8
Cc1ccc(C(=O)CSc2ccc(NC(=O)C(C)C)nn2)c(C)c1,5
Nc1ccc(O)c(C(=O)O)c1,-4
Cc1ccc(NS(=O)(=O)c2c(C)c(C)c(C)c(C)c2C)c(C)c1O,-2
O=c1c(O)c(-c2ccccc2)oc2cc(O)ccc12,-8
Cc1cc(C=C2C(=O)NC(=S)NC2=O)c(C)n1CC(F)(F)F,74*
SMILES,mcGAS RapidFire
CCn1c(O)c(C2=c3ccccc3=NC2=O)sc1=S,7
CC1Sc2ccc(C#N)cc2N(Cc2ccc(OC(F)(F)F)cc2)C1=O (configuration not stated),3
CC[n+]1c2ccccc2cc2ccccc21,-1
O=C(C1CC1c1ccc(Cl)c(Cl)c1)N1CCCn2ncnc21 (configuration not stated),96*
CCn1cc(C#N)c(=O)n(CC(=O)N(C)Cc2c(F)cccc2Cl)c1=O,-3
O=C(NC1(c2ccc(F)cc2)CCCC1)c1cccs1,-2
Cc1nn(-c2ccc(F)cc2)c(Cl)c1C=NNC(=O)COc1ccc(C#N)cc1,9
CC(=O)c1cccc(CN2CCCC(CCC(=O)Nc3ccccc3F)C2)c1 (configuration not stated),-6
CN(CC(O)COCc1ccccc1NCc1ccc2ncccc2c1)C1CCCCC1 (configuration not stated),-12
COc1ccc(CNCc2ccccc2Cn2cccn2)c(Cl)c1,83*
CCN(CC)S(=O)(=O)c1ccc(Nc2ccccc2OC)c(N)c1,-18
Cc1ccccc1CN1CCCC(c2nn(C)c(=O)n2-c2ccccc2)C1 (configuration not stated),-5
Cn1c(-c2ccccc2)nnc1C(C#N)C(=O)C1CC=CCC1 (configuration not stated),11
CCC1NC(=O)c2cc(S(N)(=O)=O)c(Cl)cc2N1 (configuration not stated),94*
S=c1[nH]nc(-c2sc3ccccc3c2Cl)o1,92*
CCCN1CCCC1C(=O)N1CCCN(Cc2nccn2C)CC1 (configuration not stated),94*
O=C1NC(=S)SC1=Cc1ccccc1Cl,48
N#CCSc1nc(N)c(C#N)c(-c2ccc(O)cc2)c1C#N,-9
NC(=O)COc1ccc(C(=O)NNC(=O)CN2c3cccc4cccc(c34)S2(=O)=O)cc1,-2
FC(F)Oc1ccc(Br)cc1C=C1CCC=C1N1CCOCC1,-8
CCSc1nnc(NC(=O)c2cc(-c3cccc(C)c3)nc3ccccc23)s1,0
Cn1cc(-c2ccc3c(c2)N(CCN2CCOCC2)C(=O)COC3)cn1,-12
COC(=O)CSC1=NS(=O)(=O)c2ccccc2N1,-3
COc1ccc(-n2ccc3c(cnc4nc5ccccc5n43)c2=O)cc1,0
O=c1oc2ccc(O)cc2s1,1
SMILES,mcGAS RapidFire
COc1ccc(CCC(=O)N2CCN(Cc3nnc(C4CC4)o3)CC2)cc1,94*
COc1ccc(C2CN(C(=O)c3ccc(C)cc3)CC2C(=O)NCc2ccccc2)cc1 (configuration not stated),-6
Cc1ccccc1NC(=O)C(C)N1CCN(Cc2cccc(C(F)(F)F)c2)CC1 (configuration not stated),-4
O=C(Nc1ncc([N+](=O)[O-])s1)c1cccs1,86*
Cc1cc(C(C)NC(=O)Cn2c(C)csc2=O)c(C)s1 (configuration not stated),-8
O=C1CC(C(F)(F)F)N(C(=O)COC(=O)c2cccc(OCC3CCCO3)c2)c2ccccc2N1 (configuration not stated),94*
CN(C(=O)Cc1csc(-c2ccc(Cl)s2)n1)c1nccs1,-14
O=C(CCc1nnc(Cc2ccc3c(c2)OCO3)o1)N1CCc2ccccc2C1,6
Cc1cc(C)c(CN2C(=O)NC(C)(c3ccc(S(C)(=O)=O)cc3)C2=O)c(C)c1 (configuration not stated),2
CC(C)CCn1c(Sc2nc3ccccc3[nH]2)nc2c1c(=O)[nH]c(=O)n2C,-1
NC(Cc1ccc(F)cc1)c1csc(Nc2ccc(C(F)(F)F)cn2)n1 (configuration not stated),67*
CCSc1nnc2c(=O)[nH]c(=O)[nH]c2n1,84*
O=C(Nc1c(Cl)cccc1C(=O)O)c1ccccc1,-7
Nc1nnc(SCC(=O)c2ccc([N+](=O)[O-])cc2)s1,-3
Cc1ccccc1Cn1c(=O)c2c(nc3n(CCCN4CCOCC4)c(C)cn23)n(C)c1=O,-8
COc1ccc(C(C)NC(=O)Cc2c(C)nc(N)nc2C)cc1F (configuration not stated),-8
Cn1ccsc1=NC(=O)c1ccc(NC(=O)OC(C)(C)C)cc1,-14
CC(Cc1cccs1)N(Cc1ccccc1)C(=O)Cn1ccccc1=O (configuration not stated),-7
N=C1/C(=C/c2cccs2)C(=O)N=C2SC(c3ccccc3)=NN12,45
CC(C(=O)Nc1cccnc1Cl)N1CCC(N2CCOCC2)C1 (configuration not stated),-30
O=C(Nc1ccccc1)Nc1nnc(-c2ccc3c(c2)OCCO3)o1,-8
N#Cc1cc2[nH]c3ccccc3c2n(-c2ccc([N+](=O)[O-])cc2)c1=N,-7
CN(CCN1CCCC1=O)C(=O)Nc1cc(Cl)ccc1Cl,-4
COc1ccc(CNc2c[nH]c(=O)cc2C)cc1OCCCC#N,83*
COc1ccc(NC(C)(C)C(=O)N2CCc3c(ncnc3N(C)C)C2)cc1,8
CCN(CC)CCNC(=O)c1cnc(C(C)(C)C)s1,-20
O=c1c(O)c(-c2cc(O)c(O)c(O)c2)oc2cc(O)cc(O)c12,94*
